Assay results from PubChem BioAssay AID927 (National Center for Advancing Translational Sciences (NCATS), 2007).
In all, about 60,000 compounds went through this assay and about 65 (0.1%) were called active. The full list was thinned out, with actives kept by preference. Values without a mark were called inactive. Calls come from the whole dose curve; as a rule, active = well fitted inhibition curve with a large enough effect; inconclusive = small, poorly fitted or top-dose-only effect; inactive = no such curve, though single readings can be large or run the other way.

target: Ubiquitin carboxyl-terminal hydrolase 2 (Homo sapiens) (UniProt O75604); assay: qHTS Assay for Inhibitors of Ubiquitin-specific Protease USP2a; conditions: USP2a enzymatic assay; Potency: qHTS inhibition; series mostly up to 38.3 µM; activity change, negative = inhibition: at the top concentration; note: nearly all actives have a fitted effect of over 60% in size;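 for activity change, negative = inhibition: plate controls were DMSO for no effect and NEM full inhibition control for full effect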
Outline: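 Coupled readout: USP2-cleaved Ub-PLA2 (20nM final) turns over NBD C6-HPC (20uM final), Ex 460nm/Em 535nm after 2.5 h, time-zero read flagging artifacts. Enzyme (20nM final, pH 8.0 Tris) given 30 min RT with compound first; NEM defines full inhibition.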
Potency is the fitted concentration of half-maximal effect.

Chain of Ubiquitin carboxyl-terminal hydrolase 2 (Homo sapiens) (O75604 whole entry, looked up): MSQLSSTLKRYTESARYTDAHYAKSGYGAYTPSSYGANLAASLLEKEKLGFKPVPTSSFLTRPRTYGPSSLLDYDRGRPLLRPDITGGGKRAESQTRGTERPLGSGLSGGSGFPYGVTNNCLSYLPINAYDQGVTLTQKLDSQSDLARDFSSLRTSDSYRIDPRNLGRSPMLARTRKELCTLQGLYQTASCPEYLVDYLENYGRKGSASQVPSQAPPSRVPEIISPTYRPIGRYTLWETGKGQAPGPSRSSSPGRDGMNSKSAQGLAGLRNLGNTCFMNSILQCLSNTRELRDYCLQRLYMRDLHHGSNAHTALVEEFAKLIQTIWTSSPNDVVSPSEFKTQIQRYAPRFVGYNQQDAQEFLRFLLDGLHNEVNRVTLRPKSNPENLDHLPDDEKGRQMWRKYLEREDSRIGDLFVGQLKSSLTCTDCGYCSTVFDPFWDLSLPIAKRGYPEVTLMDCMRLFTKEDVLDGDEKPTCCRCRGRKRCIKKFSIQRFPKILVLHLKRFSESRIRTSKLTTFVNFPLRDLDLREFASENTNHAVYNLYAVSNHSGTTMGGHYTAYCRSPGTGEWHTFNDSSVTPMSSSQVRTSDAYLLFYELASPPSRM

Row | SMILES | activity change, negative = inhibition | Potency
1 | CCCc1[nH]nc2c1C(C1CC=CCC1)C(C#N)=C(N)O2 (centres undefined) | 4.18% | 
2 | CCOC(=O)C1=C(C)NC(C)=C(C(=O)OCC)C1C1=COCCO1 | -3.29% | 
3 | Oc1ccc2c(c1)OCC1c3cc4c(cc3OC21)OCO4 (centres undefined) | -11.2% | 
4 | NC(=O)C1CC=CCC1C(=O)OCC(Cl)=C(Cl)Cl (centres undefined) | 12.5% | 
5 | CCOC(=O)N1CCN(C(=O)CN(c2ccc(C)c(C)c2)S(=O)(=O)c2ccccc2)CC1 | 18.3% | 
6 | CCS(=O)(=O)N1CCCC(C(=O)NCCCN(C)Cc2ccccc2)C1 (centres undefined) | 4.58% | 
7 | O=S(=O)(NCc1ccc2c(c1)OCO2)c1cccc2nsnc12 | -1.28% | 
8 | Cc1ccc2nc(-c3ccc(SCC(=O)Nc4cc(C)on4)nc3)[nH]c2c1 | 33.2% | 
9 | O=C(NCCCNCc1ccccc1)c1ccc(/C=N/O)nc1 | 5.49% [at 7.66 µM] | 
10 | COCCn1c(=O)c(-c2cc(F)cc(F)c2)nc2cnc(N3CCNCC3)nc21 | 91.7% | 
11 | c1cncc(CNc2ccnc(-c3ccc4c(c3)OCO4)n2)c1 | 23.9% | 
12 | CCCC(CCC(=O)OC)(C(=O)OCC)c1csc(N)n1 (centres undefined) | -12.5% | 
13 | CCCS(=O)(=O)N1CCCC(C(=O)NCCN2CCCCC2C)C1 (centres undefined) | -14% | 
14 | CCOC(=O)CSc1nc2c(c(=O)n(Cc3ccccc3Cl)c(=O)n2C)n1C | -0.387% | 
15 | O=C(O)c1ccc(F)c(S(=O)(=O)Nc2ccccc2)c1 | -5.39% | 
16 | CC(=O)C1C(c2cccc(Oc3ccccc3)c2)NC(=O)NC1(O)C(F)(F)F (centres undefined) | 9.93% | 
17 | CN1C(=O)C[C@H](c2ccccc2)C1=O | -7.44% [at 17.1 µM] | 
18 | CSCCC(NC(=O)c1ccc(=O)n(C)n1)c1nc2ccccc2[nH]1 (centres undefined) | 0.955% | 
19 | CCOC(=O)c1cc2c(n(-c3ccc(C)cc3)c1=O)CCCC2=O | 0.672% | 
20 | CC(=O)NS(=O)(=O)c1ccccc1 | 2.74% | 
21 | CN(C)c1cc(N)c2ccccc2n1 (tested in a mixture with another compound) | -5% | 
22 | CCC12CN3CC(CC)(CN(C1)C31C(=O)N(C)c3ccc(C)cc31)C2=O (centres undefined) | 0.969% | 

Row | SMILES | activity change, negative = inhibition | Potency
23 | CC1C(O)CC2C(C(=O)O)=CO[C@@H](O[C@H]3OC(CO)C(O)C(O)C3O)C21 (some centres undefined) | -4.3% | 
24 | CC1OC(OCC2OC(Oc3c(-c4ccc(O)c(O)c4)oc4cc(O)cc(O)c4c3=O)C(O)C(O)C2O)[C@@H](O)C(O)C1O (some centres undefined) | -9.16% | 
25 | Cc1ccc(NC(=O)C2CC(c3ccc(F)cc3)=NO2)cc1 (centres undefined) | -1.08% | 
26 | COc1cc(OC)c2c(c1Cl)OC1(C2=O)C(O)=CC(=O)CC1C (centres undefined) | 7.89% | 
27 | O=C(NCc1cccnc1)c1cn(-c2ccccc2)nc1-c1cccs1 | 28.9% | 
28 | Cc1cc(NC(=O)CSc2nnc(-c3ccc(Cl)s3)o2)no1 | 2% | 
29 | COc1cc(OC)c(NC(=O)c2ccc(Br)o2)cc1Cl | 12% [at 7.66 µM] | 
30 | CCOc1ccccc1N(CC(=O)Nc1ccccc1C(=O)OC)S(C)(=O)=O | -1.62% [at 7.66 µM] | 
31 | CC(=O)c1c(N2CCOCC2)nc(=S)n(-c2cc(C)ccc2C)c1C | -3.02% | 
32 | O=C1C2(c3ccccc3)CN(CCCO)CC1(c1ccccc1)CN(CCCO)C2 | -3% | 
33 | Cc1cc(=O)[nH]c(=S)[nH]1 | -1.68% | 
34 | CC(C)(C)c1ccc(C(=O)CSc2ncn[nH]2)cc1 | -4.94% | 
35 | Cc1cccc2c3c(ccc12)C1=C(C(=O)C3=O)C(C)CO1 (centres undefined) | 24.5% | 
36 | CCCCCCOC(=O)NCC(O)c1ccccc1 (centres undefined) | 7.61% | 
37 | CCOC(=O)N1CCN(C(=O)COc2ccc(Br)cc2)CC1 | 10.7% [at 7.66 µM] | 
38 | CC1(C)CC(=O)C(C=NCCC2=CCCCC2)=C(O)C1 | 6.05% [at 7.66 µM] | 
39 | CC1CCN(C(=O)Cn2cc(C(=O)c3ccco3)c3ccccc32)CC1 | 184% | 
40 | Cc1oc(-c2ccccc2F)nc1CS(=O)(=O)CC(=O)NCCCN(C)C1CCCCC1 | 7.36% | 
41 | Cc1ccc(C)c(NC(=O)C2CC(=O)N(C(C)C)C2)c1 (centres undefined) | 0.265% | 
42 | COc1ccc(-c2ccc(-c3noc(-c4ccncc4)n3)c(OC)n2)cc1 | 21.4% | 
43 | COC(=O)[C@H](C)NC(=O)Nc1ccc(OC(F)(F)F)cc1 | 2.63% | 
44 | CC1(C)Cc2ccccc2-c2nnc(-c3cccc(O)c3)n21 | -2.73% | 

Row | SMILES | activity change, negative = inhibition | Potency
45 | CC(Sc1nncs1)C(=O)NCc1ccc2c(c1)OCO2 (centres undefined) | -8.75% | 
46 | O=C1NC(c2cc3c(cc2Cl)OCO3)Oc2ccccc21 (centres undefined) | -4.27% | 
47 | Cc1c(O)cc(O)c2c(=O)c(-c3ccc(O)cc3)coc12 | -6.86% | 
48 | CSCCC1NC2(C(=O)Nc3ccc(Cl)cc32)[C@@H]2C(=O)N(C3CCCC3)C(=O)[C@H]12 (some centres undefined) | 52.4% | 
49 | CCCN1Cc2cccc(C(=O)NCc3ccccc3)c2C1=O | 6.55% | 
50 | CC(C)NC(=O)N1CCCC2(CCN(C(=O)c3cccn3C)CC2)C1 |  | 10 µM (active)
51 | CC1(C)C=CC(=O)[C@]2(C)C1CC(=O)[C@]1(C)C2CC[C@@]2(C)C(c3ccoc3)OC(=O)C3OC321 (some centres undefined) | 44.8% | 
52 | COc1ccc(N(C(=O)c2cccnc2)S(=O)(=O)c2ccc3c(c2)n(C)c(=O)n3C)cc1 | 2.22% | 
53 | Cc1cc(C)c(C#N)c(SCc2ccc3c(c2)OCO3)n1 | -11.2% | 
54 | O=C(c1ccc(=O)[nH]c1)N(Cc1ccco1)C1(C(=O)NC2CCCCC2)CCCCC1 | 10.6% | 
55 | Nc1nc2c(nc(Cl)n2C2OC(CO)C(O)C2O)c(=O)[nH]1 (centres undefined) | -13.1% | 
56 | COCCCN1C(=O)C(=O)/C(=C(/O)c2ccc3c(c2)CC(C)O3)C1c1cccnc1 (centres undefined) | 1.42% | 
57 | COc1ccccc1CCn1c(=O)c(-c2cn(C)c3ccccc23)nc2cncnc21 | 195% | 
58 | COCCCN1C(=O)c2ccc(C(=O)Nc3ccc(OC)cc3OC)cc2C1=O | 13.4% | 
59 | COc1ccc(C2C(C#N)=C(N)Oc3n[nH]c(C)c32)cc1CN1CCN(c2ccc(F)cc2)CC1 (centres undefined) | 11% | 
60 | C/C=C(/C)C(=O)OC1Cc2c(ccc3ccc(=O)oc23)OC1(C)C (centres undefined) | -1.14% | 
61 | CC(C)c1nnc(NC(=O)C2CCCN2S(=O)(=O)c2ccc(Cl)cc2)s1 (centres undefined) | 9% | 
62 | CCC(CCC(C)C1CCC2C3CC=C4CC(O)CC[C@@]4(C)C3CC[C@@]12C)C(C)C (some centres undefined) | -2.58% | 
63 | CCCn1c(O)c(CN2CCCC(C)C2)c(C)c(C#N)c1=O (centres undefined) | 4.37% | 
64 | CCOC(=O)C1C(=O)OC2(CCCC2)C1C(=O)OCC (centres undefined) | 2.95% | 
